Results published in PubChem BioAssay (NCATS).
Inconclusive results are not listed. Activity calls are given as the source filed them. Calls come from the whole dose curve; as a rule, active = well fitted inhibition curve with a large enough effect; inconclusive = small, poorly fitted or top-dose-only effect; inactive = flat fitted curve, though single readings scatter.

Columns and labels:
Assay in all cases: qHTS profiling for inhibitors of Plasmodium falciparum proliferation (AID 504749); note: nearly all actives have a fitted effect of over 60% in size
Details in all cases: P. falciparum in erythrocytes, SYBR Green DNA, 72 h; series mostly up to 28.7 µM
ICS = test system: ICS
How it was run: (§1)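 In a 72 h erythrocytic culture (37 C, humidified, 5% CO2) at 2.5% hematocrit and 0.3% starting parasitemia, compounds were tested; SYBR Green I in detergent lysis buffer stained parasite DNA overnight.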

JCK = test system: JCK
How it was run: as §1

N140 = test system: N140
How it was run: as §1

P93_24 = test system: P93_24
How it was run: as §1

P94_40 = test system: P94_40
How it was run: as §1

PAD = test system: PAD
How it was run: as §1

PC15 = test system: PC15
How it was run: as §1

PC26 = test system: PC26
How it was run: as §1

PC49 = test system: PC49
How it was run: as §1

SC27B = test system: SC27B
How it was run: as §1

Measured: Potency

CN1CCN(C(=O)C2CCCCC2)CC1
inactive: ICS | JCK | N140 | P93_24 | P94_40 | PAD | PC15 | PC26 | PC49 | SC27B

CCN(CC)CCc1nc(-c2ccccc2)no1
inactive: ICS | JCK | N140 | P93_24 | P94_40 | PAD | PC15 | PC26 | PC49 | SC27B

O[C@@H]1CO[C@H]2[C@@H]1OC[C@@H]2O
inactive: ICS | JCK | N140 | P93_24 | P94_40 | PAD | PC15 | PC26 | PC49 | SC27B

O=C(O)CCCc1ccccc1
inactive: ICS | JCK | N140 | P93_24 | P94_40 | PAD | PC15 | PC26 | PC49 | SC27B

COc1ccc(Cc2cnc(N)nc2N)cc1OC
inactive: ICS | JCK | N140 | P93_24 | P94_40 | PAD | PC15 | PC26 | PC49 | SC27B

CC(=O)Oc1cccc(C)c1
inactive: ICS | JCK | N140 | P93_24 | P94_40 | PAD | PC15 | PC26 | PC49 | SC27B

FC(F)(F)C(Cl)Br (configuration not stated)
inactive: ICS | JCK | N140 | P93_24 | P94_40 | PAD | PC15 | PC26 | PC49 | SC27B

COc1ccc2cc(CCC(C)=O)ccc2c1
inactive: ICS | JCK | N140 | P93_24 | P94_40 | PAD | PC15 | PC26 | PC49 | SC27B

O=C(NCCCN1CCOCC1)c1ccc(Cl)cc1
inactive: ICS | JCK | N140 | P93_24 | P94_40 | PAD | PC15 | PC26 | PC49 | SC27B

O=C(c1ccccc1)C(O)c1ccccc1 (configuration not stated)
inactive: ICS | JCK | N140 | P93_24 | P94_40 | PAD | PC15 | PC26 | SC27B

Nc1ncnc(Nc2ccccc2)n1
inactive: ICS | JCK | N140 | P93_24 | P94_40 | PAD | PC15 | PC26 | PC49 | SC27B

CCOC(N)=O
inactive: ICS | JCK | N140 | P93_24 | P94_40 | PAD | PC15 | PC26 | PC49 | SC27B

COc1ccc(C(=O)N2CCN(CC(=O)N3CCOCC3)CC2)cc1
inactive: ICS | JCK | N140 | P93_24 | P94_40 | PAD | PC15 | PC26 | PC49 | SC27B

COc1ccc(O)cc1
inactive: ICS | JCK | N140 | P93_24 | P94_40 | PAD | PC15 | PC26 | PC49 | SC27B

CCCCCCCCCCCCCCCCN
inactive: ICS | JCK | N140 | P93_24 | P94_40 | PAD | PC15 | PC26 | PC49 | SC27B

CC(C)(C)C(=O)OCOC(=O)[C@@H]1N2C(=O)[C@@H](NC(=O)[C@H](N)c3ccccc3)[C@H]2SC1(C)C
inactive: ICS | JCK | N140 | P93_24 | P94_40 | PAD | PC15 | PC26 | PC49 | SC27B

CCCNC(C)(C)COC(=O)c1ccccc1
inactive: ICS | JCK | N140 | P93_24 | P94_40 | PAD | PC15 | PC49 | SC27B

Cc1cccc(Nc2ccccc2C(=O)O)c1C
inactive: ICS | JCK | N140 | P93_24 | P94_40 | PAD | PC15 | PC26 | PC49 | SC27B

Cn1c([N+](=O)[O-])cnc1COC(N)=O
inactive: ICS | JCK | N140 | P93_24 | P94_40 | PAD | PC15 | PC26 | PC49 | SC27B

CCc1nnc(NS(=O)(=O)c2ccc(N)cc2)s1
inactive: ICS | JCK | N140 | P93_24 | P94_40 | PAD | PC15 | PC26 | PC49 | SC27B

COc1cc(O)cc(O)c1
inactive: ICS | JCK | N140 | P93_24 | P94_40 | PAD | PC15 | PC26 | PC49 | SC27B

CCCCOC(=O)c1ccc(N)cc1
inactive: ICS | JCK | N140 | P93_24 | P94_40 | PAD | PC15 | PC26 | PC49 | SC27B

CC(C)CCCC(C)CCCC(C)CCCCC(C)CCCC(C)CCCC(C)C (configuration not stated)
inactive: ICS | JCK | N140 | P93_24 | PAD | PC15 | PC26 | PC49 | SC27B
